BH1578 lux ind = inducers of Vibrio cholerae quorum light production without autoinducers, primary screen, BH1578 luxS cqsA deficient, single point; hit rate 0.16% among 350,000; activation, % at 18.7 µM; V. cholerae BH1578 lux reporter, luminescence, 6 h; in the data active = activation mostly above about 9.7%, no sharp cut-off; inconclusive = no clear call, values can overlap the other calls; inactive = mostly below about 3.7%
FadD28 binding = inhibitors of FadD28 bisubstrate probe binding, primary screen, biochemical, fluorescence polarization, single point; Mycobacterium tuberculosis FadD28 fatty-acid-AMP ligase; AID 588549, 2011; inhibition, % at 12.5 µM; hit rate 0.22% among 360,000; in the data active = inhibition above about 8.5%, passing the limit was not always enough; inconclusive = no clear call, values can overlap the other calls
TcdB GH inh = TcdB glycohydrolase inhibitors, primary screen, biochemical, single point, plate reader; hit rate 0.24% among 350,000; AID 652162, 2013; inhibition, % at 9.99 µM; Toxin B (Clostridioides difficile), P18177; TcdB glycohydrolase enzymatic assay; in the data active = inhibition above about 10%
BioA inh-1 = M. tuberculosis BioA enzyme inhibitors, primary screen, biochemical, plate reader, single point, HTS. 7,8-diaminopelargonic acid synthase BioA (Mycobacterium tuberculosis). purified M. tuberculosis BioA enzyme. inhibition, % at 9.99 µM. hit rate 0.096% among 360,000; in the data active = inhibition above about 40%; inconclusive = no clear call, values can overlap the other calls
Yp Topo-I inh = Yersinia pestis topoisomerase I inhibitors, primary screen, biochemical, cleavage product accumulation, plate reader, single point; activity, % at 10 µM; hit rate 0.064% among 360,000; Y. pestis Topo-I cleavage product accumulation; DNA topoisomerase I (Yersinia pestis CO92); AID 504884, 2011; in the data active = activity above about 50%, passing the limit was not always enough; inconclusive = no clear call, values can overlap the other calls
BioA inh-2 = Mtb BioA enzyme inhibitors, dose response, biochemical, plate reader, cherry-pick samples, set 03. shares compounds with BioA inh-1. purified BioA enzyme. max activity, %. 310 tested, under 10 active;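 note: top concentration of the dilution series was 10 µM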
HepG2 tox 2 = cytotoxicity in HepG2 cells, dose response, cytotoxicity control, cell-based, plate reader, cherry-pick, two tests; AID 651898, 2012; 310 tested, under 10 active; max activity, %; shares compounds with BioA inh-1
3T3 cytotox 5 = cytotoxicity in NIH3T3 fibroblasts, dose response, cytotoxicity control, cell-based, plate reader, cherry-pick, two tests; shares compounds with BioA inh-1; activity change, negative = cytotoxicity, % at 26 µM; 310 tested, under 10 active; AID 651900, 2012
* marks the source's active call; other numbers are inactive results; i = inactive; u = inconclusive; x = no result given; [ ] = another dose, or the depositor's remark. Rows were chosen to be rich in hits. Some 0.61% of all compounds tested hit in one or more screens of this group. Unless noted, the rule behind the calls is not given here.

SMILES	BH1578 lux ind	FadD28 binding	TcdB GH inh	BioA inh-1	Yp Topo-I inh	BioA inh-2	HepG2 tox 2	3T3 cytotox 5
Cc1ccc(S(=O)(=O)c2cc(Nc3ccccc3)ccc2O)cc1	i	3.0	1.0	2.0	6.6	x	x	x
COc1ccc(-c2nnc(CSc3nc4ccccc4c(=O)n3C)o2)cc1OC	-0.3	0.3	0.3	x	-1.8	x	x	x
COc1ccc(C(=O)Nc2cccc(NC(=O)c3cccs3)c2)cc1	i	-7.8	0.6	59.3*	-5.7	-8.2	14.7	-2.5
Cc1ccc(NC(=O)CSc2nc(=O)n(CCCN3CCOCC3)c3c2CCCC3)cc1F	-1.4	0.6	1.3	47.2*	23.9	1.7	9.4	6.9
COc1ccc2c3c([nH]c2c1)[C@H](CO)N(C(=O)C1CCOCC1)CC31CN(Cc2nccs2)C1	x	x	-1.1	x	x	x	x	x
CCOC(=O)c1ccc2c(c1)nc(SCc1cn3ccsc3n1)n2CC	-2.4	-2.0	x	53.3*	34.4	-7.4	11.0	-8.1
CN(Cc1ccccc1)C(=O)CCS(=O)(=O)c1ccc2c(c1)NC(=O)CS2	-0.4	0.4	x	40.7*	16.4	8.4	18.1	8.5
COc1cccc(-c2ccc3c(c2)[C@H]2[C@H](CCN2C(=O)C2CCC2)[C@@H](CO)N3)c1	x	x	x	59.8*	x	-9.9	i	-2.2
O=C(c1ccncc1)N1CC[C@@H]2[C@@H](CO)Nc3ccc(Br)cc3[C@@H]21	x	x	x	47.6*	x	-5.5	i	-2.4
O=C(C1CC1)N1CC[C@@H]2[C@H](CO)Nc3ccc(Br)cc3[C@@H]21	x	x	-1.0	84.5*	x	u	i	-4.9
Cc1nc2nc(SCC(=O)N3CCOCC3)nn2c(C)c1Cc1c(F)cccc1Cl	2.9	-0.7	x	93.9*	21.7	-9.3	-6.8	-13.1
Clc1ccc2nc(SCc3nnc(-c4ccccc4)o3)[nH]c2c1	i	-2.2	x	3.5	-2.1	x	x	x
CCOc1ccc(S(=O)(=O)N2CCOCC2)cc1NC(=O)C1=COCCO1	i	-0.4	-1.0	0.1	-2.9	x	x	x
COCCNC(=O)C[C@@H]1CC[C@@H]2[C@@H](COc3ccc(NC(=O)Nc4cccc(F)c4)cc3C(=O)N2C)O1	x	x	-0.1	40.3*	x	7.9	i	2.3[23.5 µM]
CCOc1ccc(C(=O)Nc2cc3c(cc2N2CCCC2)n(CC)c(=O)n3CC)cc1OCC	i	-0.9	-0.1	57.2*	-1.9	-10.0	-11.8	-13.7
CNCCc1ccccn1	i	-1.2	0.9	-0.2	4.4	x	x	x
COCC(=O)N1CC[C@H]2[C@@H]1c1cc(-c3ccccc3)ccc1N(C)[C@H]2CO	x	x	-2.0	x	x	x	x	x
CC1(C)OC2C(CO)OC(n3cnc4c(=S)nc(N)[nH]c43)C2O1 (stereo not given)	x	-1.2	x	x	x	x	x	x
Cc1noc(C)c1S(=O)(=O)Nc1ccc2c(c1)C(=O)N([C@@H](C)CO)C[C@@H](C)[C@@H](CN(C)Cc1ccncc1)OCCCC[C@H](C)O2	x	x	-0.3	0.3	x	x	x	x
C[C@@H]1CN([C@@H](C)CO)C(=O)c2cccc(NC(=O)c3cnccn3)c2O[C@H]1CN(C)Cc1ccc(C(=O)Nc2ccccc2N)cc1	x	x	0.9	4.1	x	x	x	x
CC(=O)c1ccc(C(=O)N2CCCC(CO)(Cc3ccccc3C)C2)s1 (stereo not given)	-0.8	-2.0	-2.0	54.2*	28.9	-6.7	-6.9	-3.6
COc1ccc(NC(=O)c2cnc(C)cn2)cc1-n1cnnn1	i	-3.9	x	51.2*	-5.1	-7.1	32.0	7.8
Cc1ccc(Cc2c(C)nc3nc(SCC(=O)NCCCN4CCCCC4)nn3c2C)cc1	-1.5	0.8	-0.8	54.1*	11.8	-2.4	-12.4	9.9
C[C@@H]1CN([C@H](C)CO)C(=O)c2cc(NC(=O)Nc3ccccc3)ccc2O[C@@H](C)CCCCO[C@H]1CN(C)Cc1ccccc1	x	x	0.3	2.2	x	x	x	x
O=C(C[C@H]1C[C@@H]2c3cc(NC(=O)Nc4ccccc4F)ccc3O[C@@H]2[C@@H](CO)O1)NC1CCCCC1	x	x	-0.1	0.2	x	x	x	x
SMILES	BH1578 lux ind	FadD28 binding	TcdB GH inh	BioA inh-1	Yp Topo-I inh	BioA inh-2	HepG2 tox 2	3T3 cytotox 5
Cc1nc2nc(SCC(=O)N3CCC4(CC3)OCCO4)nn2c(C)c1Cc1ccccc1	-0.4	-3.7	x	74.0*	22.8	-8.9	25.1	7.8
Cc1ccc(S(=O)(=O)N(C)C)cc1NC(=O)CSc1nncs1	i	-0.2	1.2	51.1*	18.2	-5.9	-8.3	-1.5
CO[C@@H]1CN(C)C(=O)c2ccc(NC(=O)c3ccccc3F)cc2OC[C@H](C)N(CC2CCOCC2)C[C@H]1C	x	x	-2.1	-0.1	x	x	x	x
Nn1c(SCc2ccc(F)cc2)nnc1-c1ccccn1	-0.4	-1.9	0.0	0.9	-1.6	x	x	x
CCCCCCC[n+]1ccc(-c2cc[n+](CCCCCCC)cc2)cc1	-0.3	-0.4	1.0	-1.2	12.3	x	x	x
COCCNC(=O)C[C@H]1CC[C@@H]2[C@@H](COc3ccc(NC(=O)Nc4cccc(F)c4)cc3C(=O)N2C)O1	x	x	0.6	55.3*	x	-9.1	i	-2.1[23.5 µM]
COc1ccc(NC(=O)Nc2ccc3c(c2)[C@H]2C[C@H](CC(=O)NCc4ccccn4)O[C@H](CO)[C@H]2O3)cc1	x	x	0.9	-1.6	x	x	x	x
C[C@H](NC(=O)C[C@H]1C[C@H]2c3cc(NC(=O)Nc4ccc(C(F)(F)F)cc4)ccc3O[C@H]2[C@H](CO)O1)c1ccccc1	x	x	0.8	-0.7	x	x	x	x
Cc1ccc(C(=O)Nn2c(O)c(C=C3N=c4ccccc4=N3)sc2=S)cc1	i	2.2	x	-0.7	-15.3	x	x	x
O=C(NCCCN1CCCC1=O)c1cc(S(=O)(=O)N2CCN(c3ccccc3)CC2)ccc1Cl	-0.3	-1.5	-0.7	3.7	7.8	x	x	x
N#C/C(=C\c1cccc(O)c1)C(=O)N1CCCCC1	i	-0.8	0.1	3.1	-3.4	x	x	x
CCCc1c(OCCCOc2ccc(OCC(=O)O)cc2)ccc(C(C)=O)c1O	-0.6	-5.8	0.9	79.2*	6.4	-8.5	7.3	2.1
Cc1cc(C)n2nc(SCC(=O)N3CCC4(CC3)OCCO4)nc2n1	-0.4	-5.8	x	5.4	0.2	x	x	x
Cc1nc2sc(C(c3ccc(Cl)cc3)N3CCN(c4ccccc4F)CC3)c(O)n2n1 (stereo not given)	-6.2	-2.9	x	43.4*	-1.8	9.9	-4.8	-4.2
CCN(CC)S(=O)(=O)c1ccc(NC(=O)c2ccc(Cl)nc2)cc1	i	-3.2	1.2	52.1*	0.5	-10.2	-10.7	-9.2
COc1ccc(CN2C(C)C3C(C)=CC2C2C(=O)N(C)C(=O)C32)cc1 (stereo not given)	x	x	1.6	-0.7	x	x	x	x
COCCNC(=O)C[C@@H]1CC[C@@H]2[C@H](COc3ccc(NC(=O)Nc4cccc(F)c4)cc3C(=O)N2C)O1	x	x	0.4	44.7*	x	u	i	8.8
